Experimental data taken from the supplement of paper PMC11001985.

Compound: C#CCNC(=O)CCSSCCC(=O)NCCc1ccc(C=O)c(C=O)c1
Assay: lysine labeling ratio R10:1 (500 µM / 50 µM probe), SILAC-ABPP in living cells; higher = lower intrinsic lysine reactivity toward the probe, active = 2 or less
Settings: HeLa; probe concentrations 500 vs 50 µM
In short: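 SILAC light and heavy living HeLa cells in PBS at room temperature were labelled with 50 µM or 500 µM of an alkyne-tagged, disulfide-linked lysine probe, with forward and reverse label swaps. Mixed lysates were clicked to biotin-azide, trypsin-digested, captured on neutravidin, DTT-released, alkylated and analysed by LC-MS/MS on a TIMS-TOF Pro. R is the filtered median high-probe/low-probe MS1 peptide ratio per lysine, then the median across forward and reverse replicates. Ratios are capped at 20.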

Sequence of UniProt Q16181 (Q16181 whole entry): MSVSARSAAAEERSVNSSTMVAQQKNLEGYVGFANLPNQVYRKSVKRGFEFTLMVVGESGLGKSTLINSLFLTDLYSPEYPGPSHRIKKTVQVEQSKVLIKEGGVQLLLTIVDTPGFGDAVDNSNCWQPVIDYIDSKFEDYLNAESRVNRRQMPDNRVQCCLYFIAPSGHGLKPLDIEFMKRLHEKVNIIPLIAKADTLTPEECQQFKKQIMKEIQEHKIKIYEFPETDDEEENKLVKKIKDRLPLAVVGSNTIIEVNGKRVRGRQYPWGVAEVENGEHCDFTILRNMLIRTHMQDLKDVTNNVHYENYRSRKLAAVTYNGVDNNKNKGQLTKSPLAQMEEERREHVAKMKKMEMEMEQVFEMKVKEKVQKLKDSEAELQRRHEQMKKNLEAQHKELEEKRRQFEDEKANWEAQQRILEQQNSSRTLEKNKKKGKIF
Sequence of UniProt P15509 (P15509 whole entry): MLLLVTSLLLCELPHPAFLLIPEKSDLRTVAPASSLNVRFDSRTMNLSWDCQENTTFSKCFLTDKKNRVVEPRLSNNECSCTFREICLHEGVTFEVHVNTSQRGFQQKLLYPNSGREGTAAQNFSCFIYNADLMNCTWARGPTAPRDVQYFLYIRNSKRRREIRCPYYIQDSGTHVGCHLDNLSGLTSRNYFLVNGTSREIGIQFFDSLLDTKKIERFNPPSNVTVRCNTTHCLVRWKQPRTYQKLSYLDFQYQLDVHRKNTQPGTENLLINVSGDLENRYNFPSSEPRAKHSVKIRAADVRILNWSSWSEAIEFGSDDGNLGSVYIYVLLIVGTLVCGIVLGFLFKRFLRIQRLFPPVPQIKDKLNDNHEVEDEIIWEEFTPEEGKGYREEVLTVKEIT
Sequence of UniProt P21589 (P21589 whole entry): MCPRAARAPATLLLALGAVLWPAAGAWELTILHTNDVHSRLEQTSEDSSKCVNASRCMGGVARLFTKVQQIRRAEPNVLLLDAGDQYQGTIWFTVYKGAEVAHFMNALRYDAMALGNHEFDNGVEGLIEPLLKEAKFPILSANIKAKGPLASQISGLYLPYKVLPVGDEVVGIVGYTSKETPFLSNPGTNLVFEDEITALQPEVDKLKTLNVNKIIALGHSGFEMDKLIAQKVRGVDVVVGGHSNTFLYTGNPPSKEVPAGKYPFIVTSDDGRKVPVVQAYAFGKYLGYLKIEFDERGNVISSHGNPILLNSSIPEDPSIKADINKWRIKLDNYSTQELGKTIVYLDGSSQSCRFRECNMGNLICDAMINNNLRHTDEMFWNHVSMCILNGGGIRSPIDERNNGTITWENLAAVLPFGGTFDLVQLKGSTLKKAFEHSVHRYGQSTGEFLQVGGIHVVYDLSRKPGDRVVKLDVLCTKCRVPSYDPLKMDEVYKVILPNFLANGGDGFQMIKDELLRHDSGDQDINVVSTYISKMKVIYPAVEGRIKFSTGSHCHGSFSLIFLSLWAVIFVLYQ
Sequence of UniProt P29401 (P29401 whole entry): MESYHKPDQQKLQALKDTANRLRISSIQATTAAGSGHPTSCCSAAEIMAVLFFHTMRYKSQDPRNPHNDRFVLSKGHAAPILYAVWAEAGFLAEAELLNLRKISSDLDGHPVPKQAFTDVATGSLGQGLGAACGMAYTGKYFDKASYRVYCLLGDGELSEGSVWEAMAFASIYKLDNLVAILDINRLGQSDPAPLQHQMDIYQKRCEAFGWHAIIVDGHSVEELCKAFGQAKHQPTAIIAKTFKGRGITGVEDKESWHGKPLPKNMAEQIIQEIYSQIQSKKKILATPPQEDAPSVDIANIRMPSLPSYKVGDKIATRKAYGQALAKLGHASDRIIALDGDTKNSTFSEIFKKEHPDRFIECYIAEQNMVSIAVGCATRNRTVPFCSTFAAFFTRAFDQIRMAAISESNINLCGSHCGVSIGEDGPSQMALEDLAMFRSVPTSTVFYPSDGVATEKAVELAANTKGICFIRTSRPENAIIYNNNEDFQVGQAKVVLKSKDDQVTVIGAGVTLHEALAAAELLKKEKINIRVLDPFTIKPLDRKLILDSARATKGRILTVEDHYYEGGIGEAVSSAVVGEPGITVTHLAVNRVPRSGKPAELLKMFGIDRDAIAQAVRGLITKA
Sequence of UniProt P51805 (P51805 whole entry): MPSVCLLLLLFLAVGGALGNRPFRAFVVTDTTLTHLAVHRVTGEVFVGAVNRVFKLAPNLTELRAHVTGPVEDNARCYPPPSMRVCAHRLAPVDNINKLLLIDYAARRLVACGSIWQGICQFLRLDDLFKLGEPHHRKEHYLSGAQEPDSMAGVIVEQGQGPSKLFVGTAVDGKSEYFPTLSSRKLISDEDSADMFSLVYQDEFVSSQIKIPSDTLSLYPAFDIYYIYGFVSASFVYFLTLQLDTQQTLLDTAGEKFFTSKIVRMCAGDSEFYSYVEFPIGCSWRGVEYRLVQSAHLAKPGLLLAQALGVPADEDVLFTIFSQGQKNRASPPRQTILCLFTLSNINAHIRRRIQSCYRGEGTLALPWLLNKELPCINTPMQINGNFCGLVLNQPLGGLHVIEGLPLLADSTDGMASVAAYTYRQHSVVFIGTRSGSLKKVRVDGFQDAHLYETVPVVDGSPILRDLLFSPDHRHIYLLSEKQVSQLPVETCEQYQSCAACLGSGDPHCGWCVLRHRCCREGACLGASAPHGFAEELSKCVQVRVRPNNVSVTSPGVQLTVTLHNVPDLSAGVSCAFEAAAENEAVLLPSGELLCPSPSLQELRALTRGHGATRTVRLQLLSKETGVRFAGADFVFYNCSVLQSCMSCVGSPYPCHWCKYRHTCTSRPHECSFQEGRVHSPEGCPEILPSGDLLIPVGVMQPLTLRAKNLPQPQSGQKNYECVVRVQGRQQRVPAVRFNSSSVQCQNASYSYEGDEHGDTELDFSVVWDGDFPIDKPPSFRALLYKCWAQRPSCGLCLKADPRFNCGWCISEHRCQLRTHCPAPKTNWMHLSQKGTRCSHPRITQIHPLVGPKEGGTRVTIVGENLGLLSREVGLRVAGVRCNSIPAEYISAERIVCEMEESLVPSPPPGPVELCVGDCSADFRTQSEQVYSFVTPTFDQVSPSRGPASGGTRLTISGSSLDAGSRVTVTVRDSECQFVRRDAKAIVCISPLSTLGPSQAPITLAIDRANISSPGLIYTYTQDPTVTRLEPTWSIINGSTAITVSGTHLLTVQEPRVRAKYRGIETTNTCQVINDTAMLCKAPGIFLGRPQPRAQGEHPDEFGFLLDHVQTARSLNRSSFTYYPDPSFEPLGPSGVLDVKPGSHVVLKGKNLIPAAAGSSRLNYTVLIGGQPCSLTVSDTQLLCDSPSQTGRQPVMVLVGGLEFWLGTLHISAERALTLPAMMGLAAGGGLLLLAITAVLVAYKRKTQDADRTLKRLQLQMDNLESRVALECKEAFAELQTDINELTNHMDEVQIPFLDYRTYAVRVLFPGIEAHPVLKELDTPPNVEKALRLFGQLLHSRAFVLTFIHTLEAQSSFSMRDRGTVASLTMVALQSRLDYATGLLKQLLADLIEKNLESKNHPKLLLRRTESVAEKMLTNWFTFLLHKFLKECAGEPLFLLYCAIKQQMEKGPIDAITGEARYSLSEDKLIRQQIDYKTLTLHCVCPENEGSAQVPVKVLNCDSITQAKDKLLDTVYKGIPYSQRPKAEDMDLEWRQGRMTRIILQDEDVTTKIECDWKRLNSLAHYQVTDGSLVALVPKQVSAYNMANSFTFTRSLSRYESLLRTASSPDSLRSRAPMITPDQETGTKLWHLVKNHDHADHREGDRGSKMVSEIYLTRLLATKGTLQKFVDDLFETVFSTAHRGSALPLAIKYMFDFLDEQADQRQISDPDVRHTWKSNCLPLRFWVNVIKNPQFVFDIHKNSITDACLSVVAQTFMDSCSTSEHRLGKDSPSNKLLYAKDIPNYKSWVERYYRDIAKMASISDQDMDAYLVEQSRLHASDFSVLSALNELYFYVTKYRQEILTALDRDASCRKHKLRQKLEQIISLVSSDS
Sequence of UniProt P30086 (P30086 whole entry, looked up): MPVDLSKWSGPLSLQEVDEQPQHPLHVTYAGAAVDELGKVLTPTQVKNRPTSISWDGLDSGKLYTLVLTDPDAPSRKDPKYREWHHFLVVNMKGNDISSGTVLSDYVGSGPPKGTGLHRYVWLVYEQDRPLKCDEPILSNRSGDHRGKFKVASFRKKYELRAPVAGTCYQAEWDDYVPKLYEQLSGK
Sequence of UniProt P49257 (P49257 whole entry): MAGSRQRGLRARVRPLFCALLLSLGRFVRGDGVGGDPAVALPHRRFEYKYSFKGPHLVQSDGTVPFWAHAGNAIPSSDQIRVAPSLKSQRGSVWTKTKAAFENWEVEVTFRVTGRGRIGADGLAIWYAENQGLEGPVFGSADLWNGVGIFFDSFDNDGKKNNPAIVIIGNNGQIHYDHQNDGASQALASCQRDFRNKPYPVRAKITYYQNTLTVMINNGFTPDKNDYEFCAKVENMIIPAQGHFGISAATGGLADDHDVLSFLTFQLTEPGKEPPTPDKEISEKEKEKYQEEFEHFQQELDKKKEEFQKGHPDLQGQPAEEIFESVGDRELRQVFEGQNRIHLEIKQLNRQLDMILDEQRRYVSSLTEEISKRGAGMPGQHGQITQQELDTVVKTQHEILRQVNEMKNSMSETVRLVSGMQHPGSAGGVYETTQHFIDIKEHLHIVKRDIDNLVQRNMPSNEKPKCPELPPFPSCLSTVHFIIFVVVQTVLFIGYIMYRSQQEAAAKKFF
Sequence of UniProt P37802 (P37802 whole entry): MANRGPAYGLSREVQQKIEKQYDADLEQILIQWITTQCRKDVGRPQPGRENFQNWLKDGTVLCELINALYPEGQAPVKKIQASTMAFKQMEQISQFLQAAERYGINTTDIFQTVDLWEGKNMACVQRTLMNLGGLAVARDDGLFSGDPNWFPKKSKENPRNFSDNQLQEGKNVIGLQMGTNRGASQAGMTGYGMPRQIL

Lysine labeling ratio R10:1, inactive:
LAMC1 (lysine site: K1425) (UniProt P11047) 2.54, UniProt Q16181 (lysine site: K373) 2.37, PEBP1 (lysine site: K113) (UniProt P30086) 2.7, UniProt Q99466 (lysine site: K1372) 9.22, TKT (lysine site: K144) (UniProt P29401) 10.4, LMAN1 (lysine site: K346) (UniProt P49257) 9.39, TAGLN2 (lysine site: K171) (UniProt P37802) 8.2, UniProt O95084 (lysine site: K270) 2.67, SLC4A2 (lysine site: K893) (UniProt P04920) 3.14

Lysine labeling ratio R10:1, active:
CSF2RA (lysine site: K108) (UniProt P15509) 0.663, HNRNPU (lysine site: K551) (UniProt Q00839) 1.98, HNRNPL (lysine site: K493) (UniProt P14866) 1.94, UniProt Q9UKX5 (lysine site: K402) 0.975, FLNA (lysine site: K1164) (UniProt P21333) 1.16, PLXNA3 (lysine site: K622) (UniProt P51805) 1.94, UniProt Q14574 (lysine site: K180) 1.97, UniProt P21589 (lysine site: K232) 1.92
